# Experimental data as given in the supplement of paper PMC10849652.
# About 8,800 targets were measured; listed, in parts, are those with a hit and a random draw of the rest. About 0.5% of all pairs of compound and target were hits. Unmarked numbers belong to inactive results.
# Legend:
# Assay in all cases: log2 fold change, soluble protein after heating vs DMSO (PISA); higher = thermal stabilisation; K562 lysate, 10 uM; active = over 0.2 and 3.5 SD of the protein, either way, in both replicates (recomputed)
# alvocidib = compound: CN1CC[C@H](c2c(O)cc(O)c3c(=O)cc(-c4ccccc4Cl)oc23)[C@H](O)C1 [alvocidib]
# How it was run: (§1)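 The values are log-two fold changes in thermal stability compared with solvent controls and come from duplicates. They were obtained by TMTpro 16plex LC-MS/MS, with channel sums equalised, on the supernatant after 21,000xg for 90 min. That supernatant came from crude K562 extract at 1 mg/mL protein treated with 10 μM compound for 30 min, heated for 3 min across 48°C-58°C, pooled and brought to 0.5% NP-40 at 4°C.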
# Tubastatin A = compound: CN1CCc2c(c3ccccc3n2Cc2ccc(C(=O)NO)cc2)C1 [Tubastatin A]
# How it was run: as §1
# [1] = compound: CNC(=O)C1=CC=CC=C1NC2=NC(=NC=C2Cl)NC3=C(C=C(C=C3)N4CCOCC4)OC
# How it was run: as §1
# defactinib = compound: CNC(=O)c1ccc(Nc2ncc(C(F)(F)F)c(NCc3nccnc3N(C)S(C)(=O)=O)n2)cc1 [defactinib]
# How it was run: as §1
# [2] = compound: CNc1nc(-c2ccc3c(N)n[nH]c3c2)cc(N2C[C@@H](C(=O)NC3CCCCC3)CC[C@H]2C)n1
# How it was run: as §1
# encorafenib = compound: COC(=O)N[C@@H](C)CNc1nccc(-c2cn(C(C)C)nc2-c2cc(Cl)cc(NS(C)(=O)=O)c2F)n1 [encorafenib]
# How it was run: as §1
# [3] = compound: COC(=O)[C@H](CCSC)NC(=O)C1=C(C=C(C=C1)NC[C@H](CS)N)C2=CC=CC=C2
# How it was run: as §1
# alisertib = compound: COc1cc(Nc2ncc3c(n2)-c2ccc(Cl)cc2C(c2c(F)cccc2OC)=NC3)ccc1C(=O)O [alisertib]
# How it was run: as §1
# [4] = compound: COc1cc2nc(-c3cc(F)ccc3O)nc(N[C@@H]3CNC[C@H]3C(C)(C)O)c2cc1OC
# How it was run: as §1
# gefitinib = compound: COc1cc2ncnc(Nc3ccc(F)c(Cl)c3)c2cc1OCCCN1CCOCC1 [gefitinib]
# How it was run: as §1
# lapatinib = compound: CS(=O)(=O)CCNCc1ccc(-c2ccc3ncnc(Nc4ccc(OCc5cccc(F)c5)c(Cl)c4)c3c2)o1 [lapatinib]
# How it was run: as §1
# pictilisib = compound: CS(=O)(=O)N1CCN(Cc2cc3nc(-c4cccc5[nH]ncc45)nc(N4CCOCC4)c3s2)CC1 [pictilisib]
# How it was run: as §1
# crizotinib = compound: C[C@@H](Oc1cc(-c2cnn(C3CCNCC3)c2)cnc1N)c1c(Cl)ccc(F)c1Cl [crizotinib]
# How it was run: as §1
# [5] = compound: C[C@H](C1=CC=C(C=C1)C(=O)NC2=C3C=CNC3=NC=C2)N
# How it was run: as §1
# duvelisib = compound: C[C@H](Nc1ncnc2nc[nH]c12)c1cc2cccc(Cl)c2c(=O)n1-c1ccccc1 [duvelisib]
# How it was run: as §1
# gandotinib = compound: Cc1cc(Nc2cc(CN3CCOCC3)c3nc(C)c(Cc4ccc(Cl)cc4F)n3n2)n[nH]1 [gandotinib]
# How it was run: as §1
# tozasertib = compound: Cc1cc(Nc2cc(N3CCN(C)CC3)nc(Sc3ccc(NC(=O)C4CC4)cc3)n2)n[nH]1 [tozasertib]
# How it was run: as §1
# doramapimod = compound: Cc1ccc(-n2nc(C(C)(C)C)cc2NC(=O)Nc2ccc(OCCN3CCOCC3)c3ccccc23)cc1 [doramapimod]
# How it was run: as §1
# bafetinib = compound: Cc1ccc(NC(=O)c2ccc(CN3CC[C@H](N(C)C)C3)c(C(F)(F)F)c2)cc1Nc1nccc(-c2cncnc2)n1 [bafetinib]
# How it was run: as §1
# [6] = compound: Cc1cccc(CC(=O)N2CCc3c2ccc(-c2cn(C)c4ncnc(N)c24)c3F)n1
# How it was run: as §1
# Chain of UniProt P48147 (P48147 whole entry, looked up): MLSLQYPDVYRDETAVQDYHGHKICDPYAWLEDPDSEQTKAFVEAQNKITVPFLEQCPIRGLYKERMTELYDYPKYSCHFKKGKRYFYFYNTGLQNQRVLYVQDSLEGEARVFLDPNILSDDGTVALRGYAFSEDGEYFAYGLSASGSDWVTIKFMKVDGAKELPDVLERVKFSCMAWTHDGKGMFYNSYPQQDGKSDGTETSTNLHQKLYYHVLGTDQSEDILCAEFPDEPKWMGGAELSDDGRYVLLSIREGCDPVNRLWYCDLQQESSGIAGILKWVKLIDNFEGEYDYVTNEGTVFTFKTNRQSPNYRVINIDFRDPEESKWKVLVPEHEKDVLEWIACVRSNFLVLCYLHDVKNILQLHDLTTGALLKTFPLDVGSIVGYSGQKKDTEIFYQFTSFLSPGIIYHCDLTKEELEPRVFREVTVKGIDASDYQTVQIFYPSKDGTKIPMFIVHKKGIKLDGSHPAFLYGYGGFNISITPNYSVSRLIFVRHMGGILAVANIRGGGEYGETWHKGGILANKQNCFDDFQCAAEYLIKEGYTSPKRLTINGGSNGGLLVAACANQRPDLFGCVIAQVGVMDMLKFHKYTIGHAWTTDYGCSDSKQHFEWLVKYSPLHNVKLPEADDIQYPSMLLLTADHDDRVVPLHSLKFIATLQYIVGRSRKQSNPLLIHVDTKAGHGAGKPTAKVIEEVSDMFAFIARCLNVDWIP
# Chain of UniProt P28328 (P28328 whole entry, looked up): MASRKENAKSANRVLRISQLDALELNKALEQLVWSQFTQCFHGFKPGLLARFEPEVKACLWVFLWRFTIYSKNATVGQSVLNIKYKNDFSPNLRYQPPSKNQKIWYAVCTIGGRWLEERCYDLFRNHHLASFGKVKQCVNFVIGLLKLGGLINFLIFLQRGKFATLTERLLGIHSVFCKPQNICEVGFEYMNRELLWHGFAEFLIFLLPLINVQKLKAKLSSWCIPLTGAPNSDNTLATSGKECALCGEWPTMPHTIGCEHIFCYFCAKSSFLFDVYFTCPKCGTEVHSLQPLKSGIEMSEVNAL
# Chain of UniProt O43175 (O43175 whole entry, looked up): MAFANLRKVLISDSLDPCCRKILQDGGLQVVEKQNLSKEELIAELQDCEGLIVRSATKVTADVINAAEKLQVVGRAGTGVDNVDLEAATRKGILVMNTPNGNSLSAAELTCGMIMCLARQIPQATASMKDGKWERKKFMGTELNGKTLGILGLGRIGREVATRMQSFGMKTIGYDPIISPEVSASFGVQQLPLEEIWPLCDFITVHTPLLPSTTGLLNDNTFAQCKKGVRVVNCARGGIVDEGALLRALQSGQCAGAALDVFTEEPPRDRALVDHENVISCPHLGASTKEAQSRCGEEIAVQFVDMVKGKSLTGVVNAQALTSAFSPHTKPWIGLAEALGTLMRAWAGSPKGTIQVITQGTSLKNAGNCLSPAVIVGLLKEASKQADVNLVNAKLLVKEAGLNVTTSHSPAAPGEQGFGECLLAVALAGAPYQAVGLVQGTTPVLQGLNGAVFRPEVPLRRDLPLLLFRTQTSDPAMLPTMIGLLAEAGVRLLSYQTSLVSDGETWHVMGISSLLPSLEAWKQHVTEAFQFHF
# Chain of UniProt Q9NXJ5 (Q9NXJ5 whole entry, looked up): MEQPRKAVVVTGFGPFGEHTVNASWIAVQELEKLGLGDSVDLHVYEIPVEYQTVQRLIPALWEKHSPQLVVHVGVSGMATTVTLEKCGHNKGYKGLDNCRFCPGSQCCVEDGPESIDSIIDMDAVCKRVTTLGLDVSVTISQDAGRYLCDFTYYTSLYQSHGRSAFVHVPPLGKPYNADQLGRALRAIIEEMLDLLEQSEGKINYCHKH
# Chain of UniProt O15031 (O15031 whole entry, looked up): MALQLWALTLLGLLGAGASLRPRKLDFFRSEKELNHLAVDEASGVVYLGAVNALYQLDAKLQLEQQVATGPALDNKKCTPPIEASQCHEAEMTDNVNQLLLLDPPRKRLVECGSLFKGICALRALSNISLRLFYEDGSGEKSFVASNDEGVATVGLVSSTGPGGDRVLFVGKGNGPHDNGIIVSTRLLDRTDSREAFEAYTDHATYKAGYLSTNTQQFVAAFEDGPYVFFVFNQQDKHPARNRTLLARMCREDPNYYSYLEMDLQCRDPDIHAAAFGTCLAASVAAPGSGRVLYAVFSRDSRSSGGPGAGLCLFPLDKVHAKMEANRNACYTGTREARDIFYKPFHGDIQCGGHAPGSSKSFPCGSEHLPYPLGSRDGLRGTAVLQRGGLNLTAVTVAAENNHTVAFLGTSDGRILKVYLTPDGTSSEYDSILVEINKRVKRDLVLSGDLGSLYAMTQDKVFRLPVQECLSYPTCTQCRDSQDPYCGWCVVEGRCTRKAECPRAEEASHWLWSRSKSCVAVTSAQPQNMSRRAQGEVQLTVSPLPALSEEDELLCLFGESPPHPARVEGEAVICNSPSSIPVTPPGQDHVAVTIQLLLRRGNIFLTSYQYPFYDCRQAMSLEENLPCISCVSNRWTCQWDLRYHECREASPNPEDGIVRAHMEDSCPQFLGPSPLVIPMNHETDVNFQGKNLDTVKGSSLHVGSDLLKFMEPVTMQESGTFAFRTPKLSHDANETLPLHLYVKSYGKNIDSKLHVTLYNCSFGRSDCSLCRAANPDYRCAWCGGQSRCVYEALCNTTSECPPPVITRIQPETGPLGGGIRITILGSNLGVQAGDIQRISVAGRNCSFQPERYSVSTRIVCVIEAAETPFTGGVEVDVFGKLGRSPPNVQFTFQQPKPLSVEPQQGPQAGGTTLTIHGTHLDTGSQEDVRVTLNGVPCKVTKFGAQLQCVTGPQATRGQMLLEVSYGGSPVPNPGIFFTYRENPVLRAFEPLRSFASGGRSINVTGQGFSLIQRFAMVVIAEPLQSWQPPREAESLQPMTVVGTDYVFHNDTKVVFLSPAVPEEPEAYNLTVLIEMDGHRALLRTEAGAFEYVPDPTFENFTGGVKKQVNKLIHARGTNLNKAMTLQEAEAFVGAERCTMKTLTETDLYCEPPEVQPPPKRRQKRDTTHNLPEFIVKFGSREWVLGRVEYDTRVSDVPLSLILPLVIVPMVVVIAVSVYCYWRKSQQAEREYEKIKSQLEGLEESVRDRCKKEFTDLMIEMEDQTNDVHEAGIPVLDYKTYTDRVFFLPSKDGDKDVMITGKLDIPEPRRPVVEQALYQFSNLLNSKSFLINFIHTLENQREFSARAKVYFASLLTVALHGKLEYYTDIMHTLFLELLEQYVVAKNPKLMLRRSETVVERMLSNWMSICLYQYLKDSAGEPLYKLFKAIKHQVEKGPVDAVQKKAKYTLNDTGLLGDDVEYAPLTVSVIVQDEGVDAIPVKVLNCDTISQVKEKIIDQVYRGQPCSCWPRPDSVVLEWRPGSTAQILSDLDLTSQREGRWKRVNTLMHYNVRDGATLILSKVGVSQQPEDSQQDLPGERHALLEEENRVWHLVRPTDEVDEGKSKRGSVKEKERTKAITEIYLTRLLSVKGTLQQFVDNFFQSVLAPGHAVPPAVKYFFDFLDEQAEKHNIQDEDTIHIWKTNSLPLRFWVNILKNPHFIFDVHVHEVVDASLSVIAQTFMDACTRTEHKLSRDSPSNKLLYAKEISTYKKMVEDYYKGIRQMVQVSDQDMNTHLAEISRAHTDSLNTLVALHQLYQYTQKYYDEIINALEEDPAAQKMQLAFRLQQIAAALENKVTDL
# Chain of UniProt Q93096 (Q93096 whole entry, looked up): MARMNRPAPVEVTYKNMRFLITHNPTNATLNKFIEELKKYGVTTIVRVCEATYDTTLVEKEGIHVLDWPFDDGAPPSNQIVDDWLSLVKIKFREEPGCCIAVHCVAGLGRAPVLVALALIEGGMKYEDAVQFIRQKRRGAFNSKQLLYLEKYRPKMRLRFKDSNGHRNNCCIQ
# Chain of UniProt P11309 (P11309 whole entry, looked up): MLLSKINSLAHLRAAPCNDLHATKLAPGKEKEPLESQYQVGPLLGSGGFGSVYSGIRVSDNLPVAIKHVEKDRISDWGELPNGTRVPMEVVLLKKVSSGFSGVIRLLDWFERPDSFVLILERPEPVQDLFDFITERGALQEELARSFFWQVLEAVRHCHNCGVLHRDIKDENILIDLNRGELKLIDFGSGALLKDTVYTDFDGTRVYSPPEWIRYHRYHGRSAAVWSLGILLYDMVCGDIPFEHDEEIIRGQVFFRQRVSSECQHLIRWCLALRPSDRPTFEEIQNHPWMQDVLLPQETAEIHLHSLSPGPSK
# Chain of UniProt Q9BTU6 (Q9BTU6 whole entry, looked up): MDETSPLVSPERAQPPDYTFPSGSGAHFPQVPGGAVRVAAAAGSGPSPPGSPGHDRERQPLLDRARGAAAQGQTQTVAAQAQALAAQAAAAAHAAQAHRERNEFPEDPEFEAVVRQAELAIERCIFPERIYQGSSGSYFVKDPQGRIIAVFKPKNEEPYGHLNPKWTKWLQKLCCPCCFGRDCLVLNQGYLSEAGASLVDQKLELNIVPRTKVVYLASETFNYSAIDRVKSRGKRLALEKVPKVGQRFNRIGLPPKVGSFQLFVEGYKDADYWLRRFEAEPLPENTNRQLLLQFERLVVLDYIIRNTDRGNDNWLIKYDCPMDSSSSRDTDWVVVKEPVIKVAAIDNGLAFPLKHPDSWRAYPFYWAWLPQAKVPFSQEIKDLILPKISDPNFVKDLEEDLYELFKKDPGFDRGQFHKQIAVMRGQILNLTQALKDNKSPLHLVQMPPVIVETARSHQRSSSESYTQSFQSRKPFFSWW
# Chain of UniProt Q9NR22 (Q9NR22 whole entry, looked up): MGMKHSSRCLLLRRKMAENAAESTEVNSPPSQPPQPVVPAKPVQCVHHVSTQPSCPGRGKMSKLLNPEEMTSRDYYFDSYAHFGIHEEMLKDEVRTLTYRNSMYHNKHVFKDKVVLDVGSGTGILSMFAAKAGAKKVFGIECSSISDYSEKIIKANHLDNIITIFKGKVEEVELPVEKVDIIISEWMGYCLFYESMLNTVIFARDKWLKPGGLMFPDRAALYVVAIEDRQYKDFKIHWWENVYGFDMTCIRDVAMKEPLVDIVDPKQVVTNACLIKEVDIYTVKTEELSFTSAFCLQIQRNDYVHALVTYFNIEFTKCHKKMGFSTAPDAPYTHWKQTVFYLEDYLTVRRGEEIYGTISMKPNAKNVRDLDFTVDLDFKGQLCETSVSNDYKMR
Target,log2 fold change (alvocidib),log2 fold change (Tubastatin A),log2 fold change [1],log2 fold change (defactinib),log2 fold change [2],log2 fold change (encorafenib),log2 fold change [3],log2 fold change (alisertib),log2 fold change [4],log2 fold change (gefitinib),log2 fold change (lapatinib),log2 fold change (pictilisib),log2 fold change (crizotinib),log2 fold change [5],log2 fold change (duvelisib),log2 fold change (gandotinib),log2 fold change (tozasertib),log2 fold change (doramapimod),log2 fold change (bafetinib),log2 fold change [6]
PRKCSH (UniProt K7ELL7),0.048,0.073,-0.026,0.006,-0.013,0.048,-0.002,0.018,0.083,-0.12,-0.009,0.028,0.061,0.181,0.1,-0.047,0.062,-0.044,0.031,-0.019
PGPEP1 (UniProt Q9NXJ5),0.05,-0.182,0.012,-0.032,-0.055,0.02,0.057,-0.045,0.01,-0.06,0.023,-0.013,0.011,-0.025,0.057,-0.029,0.03,0.045,-0.013,-0.019
PIK3CG (UniProt P48736),-0.033,-0.044,0.04,0.009,-0.015,0.046,0.041,0.001,–,–,–,–,-0.128,-0.158,0.183,0.14,-0.038,0.04,-0.111,0.075
PLXNB2 (UniProt O15031),0,0.015,0.009,0.002,0.027,0.004,-0.107,0.017,0.054,0.016,-0.033,-0.068,-0.014,-0.019,0.031,-0.046,0.027,-0.044,-0.004,0.031
PEX2 (UniProt P28328),-0.041,-0.104,0.172,0.181,0.118,–,–,0.115,0.116,-0.372,-0.081,0.035,-0.041,-0.04,-0.031,0.096,–,-0.151,-0.218,0.149
PTK2 (UniProt Q05397),0.02,-0.033,0.54 (active),0.518 (active),-0.055,-0.057,-0.126,0.17,0.113,-0.022,-0.116,0.038,0.414,0.007,-0.076,0.396,0.026,–,-0.008,-0.117
PFN1 (UniProt P07737),-0.002,-0.01,-0.007,0.006,-0.024,-0.005,-0.097,0.004,-0.013,0.004,0.01,-0.003,0.016,-0.006,0.009,0.007,-0.004,0.007,0,0.007
PHGDH (UniProt O43175),0.028,-0.415 (active),-0.081,0.022,0.018,0.006,-0.439 (active),0.004,0.006,-0.016,-0.053,0.005,0,0.076,0,-0.071,0.019,-0.039,0.032,-0.055
PFKFB4 (UniProt Q16877),-0.03,-0.009,0.029,0.011,-0.027,0.02,-0.019,–,-0.016,–,-0.008,-0.061,-0.034,-0.027,0.011,-0.044,-0.012,0.009,-0.003,0.039
PIM1 isoform 2 (UniProt P11309),0.217,-0.204,0.052,0.035,-0.152,-0.007,0.038,-0.017,–,0.003,–,0.084,-0.107,0.096,0.081,-0.121,0.046,-0.012,-0.043,-0.025
PREP (UniProt P48147),0.018,-0.021,0.018,0.005,-0.019,-0.024,0.361 (active),-0.011,0.013,-0.012,-0.024,-0.013,-0.016,0.009,0.043,-0.042,-0.012,-0.001,-0.004,-0.01
PITRM1 isoform 2 (UniProt Q5JRX3),0.016,0.04,0.023,0.008,-0.029,-0.012,0.228 (active),-0.016,-0.016,0.044,-0.001,-0.025,0.053,0.04,0.029,0.013,0.006,-0.024,-0.023,-0.062
PGLS (UniProt O95336),0.177,0.09,0.061,0.231,0.016,0.017,0.019,0.03,-0.087,-0.163,0.068,0.011,0,0.206,0.033,-0.084,0.008,0.004,-0.031,-0.14
PRMT8 (UniProt Q9NR22),-0.11,-0.019,0.001,-0.103,-0.005,-0.002,0.004,-0.01,0.016,0.034,-0.011,0.004,-0.037,-0.256 (active),0.012,0.071,0.008,-0.001,-0.112,0.168
PI4K2A (UniProt Q9BTU6),-0.006,-0.037,0.021,-0.023,0.012,0.022,-0.092,-0.008,-0.056,0.021,-0.02,-0.036,0.003,-0.006,0.054,-0.03,-0.025,-0.008,0.008,0.014
PHACTR4 isoform 2 (UniProt Q8IZ21),0.209,0.016,-0.024,0.012,0.1,-0.01,-0.016,-0.019,0.004,-0.022,-0.015,-0.014,-0.005,0.764 (active),0,-0.121,-0.03,-0.003,0.022,-0.196
PTP4A1 (UniProt Q93096),0.05,0.033,0.023,0.033,0.023,0.006,-0.006,-0.056,-0.015,0.049,-0.002,0.008,0.09,0.133,0.023,-0.031,0.001,-0.009,-0.042,-0.055
